# In PubChem BioAssay (EPA / NIEHS):
# Records with an inconclusive call do not appear. The source holds several records for some structures; these can differ, active in one and inactive in another. Activity calls are given as the source filed them. Rule for the calls: active = hit-call score of the fitted dose curve at least 0.9, where 1 is the maximum; inconclusive = response in the unintended direction; inactive = score below 0.9.
# Tests used:
# [1] = target: guinea pig Sigma Receptor, Non-selective Binding, SIGMAR1 (gene 100135589) (UniProt Q60492); test: NVS_OR_gSIGMA_NonSelective: NovaScreen (NVS) Nuclear Receptor Binding Assay for guinea pig Sigma Receptor, Non-selective Binding (AID 2283367)
# Chain of guinea pig Sigma Receptor, Non-selective Binding, SIGMAR1 (gene 100135589) (Q60492 whole entry, looked up): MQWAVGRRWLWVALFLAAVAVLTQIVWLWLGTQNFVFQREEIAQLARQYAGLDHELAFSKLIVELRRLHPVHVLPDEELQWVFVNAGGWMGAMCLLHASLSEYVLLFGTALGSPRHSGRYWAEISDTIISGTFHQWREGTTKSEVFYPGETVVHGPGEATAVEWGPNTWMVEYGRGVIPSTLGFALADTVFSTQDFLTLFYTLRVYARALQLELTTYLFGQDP
# Procedure, shortened: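 Membranes from guinea pig brain incubated with radioligand and test chemical for 1 h, then filtered and scintillation-counted. Duplicate primary testing at 25 uM, with concentration-series follow-up for actives.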
# [2] = target: human Adenosine Transporter (Adot), SLC29A1 (gene 2030) (UniProt Q99808); test: NVS_TR_hAdoT: NovaScreen (NVS) Transporter Assay for human Adenosine Transporter (Adot) (AID 2283368)
# Chain of human Adenosine Transporter (Adot), SLC29A1 (gene 2030) (Q99808 whole entry, looked up): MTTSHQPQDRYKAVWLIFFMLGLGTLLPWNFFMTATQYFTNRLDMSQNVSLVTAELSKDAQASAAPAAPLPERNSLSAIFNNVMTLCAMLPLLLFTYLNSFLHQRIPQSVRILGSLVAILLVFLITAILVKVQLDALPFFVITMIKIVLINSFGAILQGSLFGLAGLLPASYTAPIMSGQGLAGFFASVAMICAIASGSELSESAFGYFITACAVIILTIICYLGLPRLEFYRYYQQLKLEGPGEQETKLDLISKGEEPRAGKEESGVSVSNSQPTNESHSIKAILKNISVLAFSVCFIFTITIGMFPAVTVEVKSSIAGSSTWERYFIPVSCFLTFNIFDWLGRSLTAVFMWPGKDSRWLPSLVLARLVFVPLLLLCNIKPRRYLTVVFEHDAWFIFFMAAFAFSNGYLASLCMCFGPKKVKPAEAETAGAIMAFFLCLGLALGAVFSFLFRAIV
# Procedure, shortened: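 Binding displacement on U937 extracted protein, read 1 h post-dose by filtration and scintillation counting. Primary duplicate test at 25 uM, then singleton concentration series with 50 uM top; DMSO baseline.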
# [3] = tested on: guinea pig Dopamine Transporter (DAT), gene 100714898; test: NVS_TR_gDAT: NovaScreen (NVS) Transporter Assay for guinea pig Dopamine Transporter (DAT) (AID 2283369);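 note: active compounds lower bound radioligand signal relative to DMSO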
# Procedure, shortened: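 Radioligand displacement on membranes from guinea pig striatum, 2 h exposure, bound label counted by filtration and scintillation. Tested at 25 uM in duplicate, then actives in concentration series to 50 uM; DMSO as negative control.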
# [4] = target: human Serotonin Transporter (SERT), SLC6A4 (gene 6532) (UniProt P31645); test: NVS_TR_hSERT: NovaScreen (NVS) Transporter Assay for human Serotonin Transporter (SERT) (AID 2283372)
# Chain of human Serotonin Transporter (SERT), SLC6A4 (gene 6532) (P31645 whole entry, looked up): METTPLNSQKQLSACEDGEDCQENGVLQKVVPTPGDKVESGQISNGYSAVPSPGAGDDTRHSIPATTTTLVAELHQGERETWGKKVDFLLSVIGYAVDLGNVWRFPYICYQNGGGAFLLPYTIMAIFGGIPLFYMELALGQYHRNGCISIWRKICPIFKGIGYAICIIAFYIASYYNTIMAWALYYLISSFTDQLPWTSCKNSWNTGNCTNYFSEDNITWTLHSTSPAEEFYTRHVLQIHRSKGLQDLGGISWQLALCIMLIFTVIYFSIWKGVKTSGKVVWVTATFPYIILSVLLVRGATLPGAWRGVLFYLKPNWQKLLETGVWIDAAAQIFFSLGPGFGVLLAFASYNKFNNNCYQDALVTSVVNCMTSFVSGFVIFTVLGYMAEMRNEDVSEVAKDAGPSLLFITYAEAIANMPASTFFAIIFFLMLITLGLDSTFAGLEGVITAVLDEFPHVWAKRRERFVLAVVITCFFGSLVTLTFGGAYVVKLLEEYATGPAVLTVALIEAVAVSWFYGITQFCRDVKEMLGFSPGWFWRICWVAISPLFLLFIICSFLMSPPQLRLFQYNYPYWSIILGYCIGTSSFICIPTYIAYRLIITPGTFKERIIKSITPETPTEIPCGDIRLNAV
# Procedure, shortened: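 Human platelet membrane preparation; displacement of radioligand from serotonin transporter measured after 1 h by filtration and scintillation counting. Single 25 uM duplicate screen, then concentration series for actives, with DMSO as negative baseline.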
# [5] = tested on: rat Norepinephrine Transporter (NET), gene 83511; test: NVS_TR_rNET: NovaScreen (NVS) Transporter Assay for rat Norepinephrine Transporter (NET) (AID 2283373)
# Procedure, shortened: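 Competitive radioligand displacement at the rat NET using forebrain membrane preparations, 1 h incubation, filter-based scintillation readout. Primary testing in duplicate at a single 25 uM concentration; confirmed actives retested across concentrations.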
# [6] = target: human Dopamine Transporter (DAT), SLC6A3 (gene 6531) (UniProt Q01959); test: NVS_TR_hDAT: NovaScreen (NVS) Transporter Assay for human Dopamine Transporter (DAT) (AID 2283374);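 note: activity means loss of bound radioligand signal relative to DMSO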
# Chain of human Dopamine Transporter (DAT), SLC6A3 (gene 6531) (Q01959 whole entry, looked up): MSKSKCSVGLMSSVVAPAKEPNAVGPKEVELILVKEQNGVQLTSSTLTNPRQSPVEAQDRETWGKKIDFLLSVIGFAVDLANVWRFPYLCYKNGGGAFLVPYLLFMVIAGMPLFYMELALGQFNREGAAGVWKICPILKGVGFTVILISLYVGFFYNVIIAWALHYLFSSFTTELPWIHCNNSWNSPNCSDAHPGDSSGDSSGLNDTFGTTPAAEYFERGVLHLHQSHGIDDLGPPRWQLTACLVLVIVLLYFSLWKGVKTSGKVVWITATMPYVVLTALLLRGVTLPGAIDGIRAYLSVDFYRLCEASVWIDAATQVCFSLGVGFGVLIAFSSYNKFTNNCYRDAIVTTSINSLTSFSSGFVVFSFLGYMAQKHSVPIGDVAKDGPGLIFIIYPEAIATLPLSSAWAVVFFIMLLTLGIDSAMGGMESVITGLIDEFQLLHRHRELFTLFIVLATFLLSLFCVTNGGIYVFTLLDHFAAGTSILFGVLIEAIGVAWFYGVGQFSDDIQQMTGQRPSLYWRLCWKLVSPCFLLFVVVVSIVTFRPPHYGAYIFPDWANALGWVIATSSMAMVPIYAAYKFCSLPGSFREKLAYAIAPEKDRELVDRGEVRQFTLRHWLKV
# Procedure, shortened: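 hDAT membranes + tritiated/iodinated radioligand, competitive displacement; 1 h; filter scintillation readout. Single conc 25 uM (duplicate), then conc-response for actives. DMSO = negative control.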
# [7] = target: Peroxisome proliferator-activated receptor gamma (Homo sapiens) (UniProt P37231); test: NVS_NR_hPPARg: NovaScreen (NVS) Nuclear Receptor Binding Assay for human Peroxisome Proliferator-activated Receptor gamma (PPARg) (AID 2283370)
# Chain of Peroxisome proliferator-activated receptor gamma (Homo sapiens) (P37231 whole entry, looked up): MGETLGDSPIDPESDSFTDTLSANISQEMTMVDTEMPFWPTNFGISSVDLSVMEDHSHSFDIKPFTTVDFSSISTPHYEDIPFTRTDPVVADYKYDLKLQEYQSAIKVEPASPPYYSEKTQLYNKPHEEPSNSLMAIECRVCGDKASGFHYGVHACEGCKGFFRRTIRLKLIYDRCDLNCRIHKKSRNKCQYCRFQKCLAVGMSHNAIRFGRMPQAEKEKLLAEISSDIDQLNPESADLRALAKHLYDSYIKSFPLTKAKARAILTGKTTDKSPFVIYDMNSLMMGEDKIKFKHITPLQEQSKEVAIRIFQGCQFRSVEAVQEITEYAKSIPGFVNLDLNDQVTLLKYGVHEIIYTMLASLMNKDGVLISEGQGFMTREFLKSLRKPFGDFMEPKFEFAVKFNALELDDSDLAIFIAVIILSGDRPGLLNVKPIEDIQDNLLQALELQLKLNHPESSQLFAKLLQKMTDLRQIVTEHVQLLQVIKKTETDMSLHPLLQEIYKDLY
# Procedure, shortened: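 Fluorescence polarization readout of ligand binding to extracted human PPARg, measured at 2 h. Duplicate single-point screen at 25 uM, then concentration-series retesting; activity defined as signal loss versus DMSO.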
# [8] = target: Nuclear receptor subfamily 1 group I member 2 (Homo sapiens) (UniProt O75469); test: NVS_NR_hPXR: NovaScreen (NVS) Nuclear Receptor Binding Assay for human Pregnane X Receptor (PXR) (AID 2283365);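 note: a drop in FRET signal versus DMSO baseline means the compound binds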
# Chain of Nuclear receptor subfamily 1 group I member 2 (Homo sapiens) (O75469 whole entry, looked up): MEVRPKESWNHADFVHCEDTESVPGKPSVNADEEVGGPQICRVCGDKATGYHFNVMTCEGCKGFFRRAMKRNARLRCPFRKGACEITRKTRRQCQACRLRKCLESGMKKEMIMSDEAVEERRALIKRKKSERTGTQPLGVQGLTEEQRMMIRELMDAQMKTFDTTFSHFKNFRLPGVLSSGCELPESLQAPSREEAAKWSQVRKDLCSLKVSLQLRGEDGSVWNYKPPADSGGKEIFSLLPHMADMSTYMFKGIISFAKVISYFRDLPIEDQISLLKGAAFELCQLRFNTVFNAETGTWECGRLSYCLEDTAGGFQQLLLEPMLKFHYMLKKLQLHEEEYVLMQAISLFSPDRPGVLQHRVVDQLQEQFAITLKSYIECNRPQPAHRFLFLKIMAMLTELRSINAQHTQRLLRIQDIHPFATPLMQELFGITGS
# Procedure, shortened: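 Human PXR binding measured by TR-FRET in a cell-free format, 2 h exposure. Single-concentration duplicates at 25 uM preceded concentration-response retests of actives; endpoint fitted positively relative to DMSO, loss of signal indicating binding.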
# [9] = target: rat Androgen Receptor (AR), Ar (gene 24208) (UniProt P15207); test: NVS_NR_rAR: NovaScreen (NVS) Nuclear Receptor Binding Assay for rat Androgen Receptor (AR) (AID 2283366)
# Chain of rat Androgen Receptor (AR), Ar (gene 24208) (P15207 whole entry, looked up): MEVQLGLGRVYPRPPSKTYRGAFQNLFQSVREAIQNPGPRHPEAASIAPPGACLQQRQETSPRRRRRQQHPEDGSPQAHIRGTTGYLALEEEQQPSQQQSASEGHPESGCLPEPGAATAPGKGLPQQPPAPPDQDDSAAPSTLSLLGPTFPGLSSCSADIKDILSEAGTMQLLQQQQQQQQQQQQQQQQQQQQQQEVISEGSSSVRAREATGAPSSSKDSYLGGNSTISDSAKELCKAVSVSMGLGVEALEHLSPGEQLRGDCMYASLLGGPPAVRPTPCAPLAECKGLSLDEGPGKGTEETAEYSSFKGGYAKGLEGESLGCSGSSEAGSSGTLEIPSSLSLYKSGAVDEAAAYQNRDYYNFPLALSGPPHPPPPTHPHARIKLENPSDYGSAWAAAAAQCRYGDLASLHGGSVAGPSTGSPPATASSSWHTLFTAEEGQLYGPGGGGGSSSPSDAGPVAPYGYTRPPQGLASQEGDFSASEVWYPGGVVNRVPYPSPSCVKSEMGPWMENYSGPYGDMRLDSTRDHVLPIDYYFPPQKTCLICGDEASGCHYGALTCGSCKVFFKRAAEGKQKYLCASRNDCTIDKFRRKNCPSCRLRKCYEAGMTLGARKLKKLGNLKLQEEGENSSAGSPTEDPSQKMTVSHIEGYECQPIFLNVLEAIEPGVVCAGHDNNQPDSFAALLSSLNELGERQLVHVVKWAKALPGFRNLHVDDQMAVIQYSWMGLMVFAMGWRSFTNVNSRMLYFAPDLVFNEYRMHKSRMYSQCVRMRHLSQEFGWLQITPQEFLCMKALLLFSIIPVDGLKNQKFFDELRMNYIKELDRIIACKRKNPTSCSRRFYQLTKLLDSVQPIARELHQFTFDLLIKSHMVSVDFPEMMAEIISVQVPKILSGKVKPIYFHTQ
# Procedure, shortened: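 Actives from a duplicate single-concentration (25 uM) primary run went on to concentration series. Displacement of radioligand was counted by filtration and scintillation, 18 h post-dose, using prostate extracts from testosterone-pretreated rats, with DMSO as baseline.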
compound,measurement,setting,value
C[C@]12CCC(=O)C[C@@H]1CC[C@@H]1[C@@H]2CC[C@]2(C)[C@@H](O)CC[C@@H]12,AC50,[1],5.71 µM (active)
CC(=O)[O][Hg][c]1ccccc1,AC50,[2],11.8 µM (active)
C=C(C)C(=O)[O][Sn]([CH2]CCC)([CH2]CCC)[CH2]CCC,AC50,[2],36.7 µM (active)
same,AC50,[3],19.9 µM (active)
same,AC50,[4],8.9 µM (active)
same,AC50,[5],25 µM (active)
CC(C)(C)CC(C)(C)c1ccc(O)cc1,outcome,[3],inactive
Nc1ccc(Cl)cc1C(=O)c1ccccc1,AC50,[3],6.19 µM (active)
same,AC50,[6],1.73 µM (active)
O=C(OC1CCCCC1)c1ccccc1C(=O)OC1CCCCC1,outcome,[7],inactive
CCCCCCCCc1ccc(O)cc1,outcome,[7],inactive
CN(C)N=O,outcome,[7],inactive
CCOP(=S)(OCC)SCSP(=S)(OCC)OCC,outcome,[8],inactive
same,AC50,[6],25 µM (active)
COc1cc(-c2ccc(N)c(OC)c2)ccc1N,AC50,[2],14.2 µM (active)
same,outcome,[7],inactive
same,outcome,[5],inactive
O=[N+]([O-])c1ccc(O)c([N+](=O)[O-])c1,outcome,[9],inactive
same,outcome,[7],inactive
N#CCCO,outcome,[9],inactive
CCC[CH2][Sn]([Cl])([Cl])[Cl],outcome,[7],inactive
Nc1ccc(-c2ccc(N)c(Cl)c2)cc1Cl,AC50,[1],32.5 µM (active)
same,AC50,[3],3.73 µM (active)
same,AC50,[6],1.63 µM (active)
CCC(C)(C)c1ccc(O)c(C(C)(C)CC)c1,outcome,[7],inactive
O=C/C=C/c1ccccc1,outcome,[7],inactive
CCOC(=O)/C=C(C)/C=C/C[C@@H](C)CCCC(C)C,AC50,[1],11 µM (active)
NC(=S)Nc1ccccc1,AC50,[1],33 µM (active)
COP(=S)(OC)Oc1ccc(Sc2ccc(OP(=S)(OC)OC)cc2)cc1,AC50,[9],16.1 µM (active)
same,outcome,[9],inactive
same,AC50,[7],0.13 µM (active)
same,outcome,[7],inactive
